From PubChem BioAssay (EPA / NIEHS)
Active and inactive are the calls of the source. How the source made its calls: active means hit-call score of the fitted dose curve at least 0.9, where 1 is the maximum; inactive means score below 0.9.

Tests used:
[1] = read-out: Human Leukocyte Antigen - DR isotype (HLADR), HLA-DRA (gene 3122); assay: BSK_CASM3C_HLADR: BioMAP Diversity Plus: CASM3C Assay for Human Leukocyte Antigen - DR isotype (HLADR) Biomarker Activity (AID 2283043); conditions: primary human coronary artery smooth muscle cells; actives raise or lower the signal;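 further: cell-surface HLA-DR protein level quantified by ELISA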
[2] = read-out: Macrophage colony-stimulating factor (MCSF), CSF1 (gene 1435); assay: BSK_CASM3C_MCSF: BioMAP Diversity Plus: CASM3C Assay for Macrophage colony-stimulating factor (MCSF) Biomarker Activity (AID 2283044); conditions: primary human coronary artery smooth muscle cells; actives raise or lower the signal;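 further: M-CSF protein amount quantified by ELISA after 24 h exposure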
[3] = read-out: Low-density lipoprotein receptor (LDLR), LDLR (gene 3949); assay: BSK_CASM3C_LDLR: BioMAP Diversity Plus: CASM3C Assay for Low-density lipoprotein receptor (LDLR) Biomarker Activity (AID 2283045); conditions: primary human coronary artery smooth muscle cells; actives raise or lower the signal;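 further: LDLR protein level on the cell surface quantified by ELISA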
[4] = read-out: Monocyte Chemoattractant Protein-1 (MCP1), CCL2 (gene 6347); assay: BSK_CASM3C_MCP1: BioMAP Diversity Plus: CASM3C Assay for Monocyte Chemoattractant Protein-1 (MCP1) Biomarker Activity (AID 2283046); conditions: primary human coronary artery smooth muscle cells; actives raise or lower the signal;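 further: MCP-1 level quantified by ELISA 24 h after dosing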
[5] = BSK_CASM3C_Proliferation: Cell Proliferation Assessment in the BioMAP Diversity Plus: CASM3C Assay (AID 2283047); conditions: primary human coronary artery smooth muscle cells;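 further: sulforhodamine B total protein stain as relative cell number at 560 nm; sub-confluent cells exposed 48 h before staining; fitted both ways against DMSO so gain or loss of cell number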
[6] = read-out: Monokine induced gamma interferon (MIG), CXCL9 (gene 4283); assay: BSK_CASM3C_MIG: BioMAP Diversity Plus: CASM3C Assay for Monokine induced gamma interferon (MIG) Biomarker Activity (AID 2283048); conditions: primary human coronary artery smooth muscle cells; actives raise or lower the signal;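 further: MIG protein level measured by ELISA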
[7] = read-out: serum amyloid A (SAA), SAA1 (gene 6288); assay: BSK_CASM3C_SAA: BioMAP Diversity Plus: CASM3C Assay for serum amyloid A (SAA) Biomarker Activity (AID 2283049); conditions: primary human coronary artery smooth muscle cells; actives raise or lower the signal;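 further: SAA protein level quantified by ELISA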
[8] = BSK_CASM3C_SRB: Viability Assessment in the BioMAP Diversity Plus: CASM3C Assay (AID 2283050); conditions: primary human coronary artery smooth muscle cells;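 further: total protein by SRB staining as cytotoxicity measure in parallel cultures; cells exposed to compound for 24 h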
[9] = read-out: Thrombomodulin, THBD (gene 7056); assay: BSK_CASM3C_Thrombomodulin: BioMAP Diversity Plus: CASM3C Assay for Thrombomodulin Biomarker Activity (AID 2283051); conditions: primary human coronary artery smooth muscle cells; actives raise or lower the signal;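 further: thrombomodulin protein level measured by ELISA 24 h after dosing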
[10] = read-out: Tissue Factor, F3 (gene 2152); assay: BSK_CASM3C_TissueFactor: BioMAP Diversity Plus: CASM3C Assay for Tissue Factor Biomarker Activity (AID 2283052); conditions: primary human coronary artery smooth muscle cells; actives raise or lower the signal;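 further: cell surface tissue factor protein level read by ELISA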
[11] = read-out: Interferon-gamma inducible Protein 10 (IP10), CXCL10 (gene 3627); assay: BSK_hDFCGF_IP10: BioMAP Diversity Plus: hDFCGF Assay for Interferon-gamma inducible Protein 10 (IP10) Biomarker Activity (AID 2283053); conditions: primary human foreskin fibroblasts; actives raise or lower the signal
How it was run: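 ELISA read-out of IP-10 (CXCL10) from primary human skin fibroblasts, 24 h after compound addition. Gain or loss of signal versus DMSO baseline, bidirectional curve fitting.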

[12] = read-out: Urokinase-type plasminogen activator receptor (uPAR), PLAUR (gene 5329); assay: BSK_CASM3C_uPAR: BioMAP Diversity Plus: CASM3C Assay for Urokinase-type plasminogen activator receptor (uPAR) Biomarker Activity (AID 2283054); conditions: primary human coronary artery smooth muscle cells; actives raise or lower the signal;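 further: cell-surface uPAR protein level quantified by ELISA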
[13] = read-out: Vascular cell adhesion molecule 1 (VCAM1), VCAM1 (gene 7412); assay: BSK_CASM3C_VCAM1: BioMAP Diversity Plus: CASM3C Assay for Vascular cell adhesion molecule 1 (VCAM1) Biomarker Activity (AID 2283055); conditions: primary human coronary artery smooth muscle cells; actives raise or lower the signal;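 further: VCAM-1 protein level quantified by ELISA on the cells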
[14] = read-out: Collagen III, COL3A1 (gene 1281); assay: BSK_hDFCGF_CollagenIII: BioMAP Diversity Plus: hDFCGF Assay for Collagen III Biomarker Activity (AID 2283056); conditions: primary human foreskin fibroblasts; actives raise or lower the signal
How it was run: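 ELISA read-out of collagen III from human skin fibroblast cultures sampled 24 h post-dosing. Values were derived by bidirectional fitting relative to the DMSO vehicle control.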

[15] = read-out: Epidermal growth factor receptor (EGFR), EGFR (gene 1956); assay: BSK_hDFCGF_EGFR: BioMAP Diversity Plus: hDFCGF Assay for Epidermal growth factor receptor (EGFR) Biomarker Activity (AID 2283057); conditions: primary human foreskin fibroblasts; actives raise or lower the signal
How it was run: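 ELISA readout of EGFR on human dermal fibroblasts (primary foreskin cells), 24 h post-dosing; bidirectional curve fit vs DMSO baseline, gain or loss of signal scored.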

[16] = read-out: Interleukin-8 (IL8), CXCL8 (gene 3576); assay: BSK_hDFCGF_IL8: BioMAP Diversity Plus: hDFCGF Assay for Interleukin-8 (IL8) Biomarker Activity (AID 2283058); conditions: primary human foreskin fibroblasts; actives raise or lower the signal
How it was run: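 Cells used are human skin primary fibroblasts. Chemical is added, cultures run 24 h, then IL-8 is quantified by ELISA, and gain or loss versus DMSO control is fitted in both directions.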

[17] = BSK_hDFCGF_Proliferation: Cell Proliferation Assessment in the BioMAP Diversity Plus: hDFCGF Assay (AID 2283059); conditions: primary human foreskin fibroblasts;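 further: curves fitted for both rise and fall of signal versus DMSO baseline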
How it was run: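 Primary human foreskin fibroblasts, sub-confluent; […]; 10% TCA fix, 0.1% SRB stain, A560 total protein. Gain/loss fitted bidirectionally vs DMSO control.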

[18] = read-out: Macrophage colony-stimulating factor (MCSF), CSF1 (gene 1435); assay: BSK_hDFCGF_MCSF: BioMAP Diversity Plus: hDFCGF Assay for Macrophage colony-stimulating factor (MCSF) Biomarker Activity (AID 2283060); conditions: primary human foreskin fibroblasts; actives raise or lower the signal
How it was run: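 Primary human foreskin fibroblasts dosed with chemical; 24 h later, M-CSF quantified by ELISA; curves fitted in both directions vs DMSO negative control.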

[19] = BSK_hDFCGF_SRB: Viability Assessment in the BioMAP Diversity Plus: hDFCGF Assay (AID 2283061); conditions: primary human foreskin fibroblasts;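 further: cells exposed to compound for 24 h before the read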
How it was run: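 Readout is SRB absorbance at 560 nm, reflecting total protein in parallel cultures of human foreskin fibroblasts harvested 24 h after chemical dosing. Activity was fitted bidirectionally relative to DMSO.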

[20] = read-out: TIMP metallopeptidase inhibitor 1 (TIMP1), TIMP1 (gene 7076); assay: BSK_hDFCGF_TIMP1: BioMAP Diversity Plus: hDFCGF Assay for TIMP metallopeptidase inhibitor 1 (TIMP1) Biomarker Activity (AID 2283062); conditions: primary human foreskin fibroblasts; actives raise or lower the signal
How it was run: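 Human skin fibroblasts (primary), hDFCGF system; compound exposure 24 h; TIMP-1 by ELISA; bidirectional fit vs DMSO negative control; overt cytotoxicity by SRB in parallel wells.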

Measured: AC50

C[C@](N)(Cc1ccc(O)c(O)c1)C(=O)O
inactive: [1] | [2] | [3] | [4] | [5] | [6] | [7] | [8] | [9] | [10] | [12] | [13] | [14] | [15] | [16] | [19] | [20]
active: [11] 23.2 µM | [17] 12.5 µM | [18] 26.6 µM

COc1ccc2sc(C(=O)Nc3nnn[nH]3)c(OC(C)C)c2c1
active: [1] 13.3 µM | [2] 19.9 µM | [4] 15.8 µM | [5] 11.1 µM | [7] 19.9 µM | [8] 15.5 µM | [9] 8.49 µM | [10] 7.08 µM | [11] 13.6 µM | [12] 13 µM | [14] 5.42 µM | [15] 8.61 µM | [16] 20.5 µM | [17] 12.1 µM | [18] 11.4 µM | [19] 10.3 µM | [20] 7.77 µM
inactive: [3] | [6] | [13]

Oc1ccc2c(c1)-c1ccccc1C2
active: [5] 6.61 µM | [17] 29.8 µM
inactive: [1] | [2] | [3] | [4] | [6] | [7] | [8] | [9] | [10] | [11] | [12] | [13] | [14] | [15] | [16] | [18] | [19] | [20]

CCOC(=O)CC(CC(=O)OCC)(OC(C)=O)C(=O)OCC
inactive: [1] | [2] | [3] | [4] | [5] | [6] | [7] | [8] | [9] | [10] | [11] | [12] | [13] | [14] | [15] | [16] | [17] | [18] | [19] | [20]

CNCc1ccc(NC(=O)c2c[nH]c3c2C(=O)CCC3)cc1
inactive: [1] | [2] | [3] | [4] | [5] | [6] | [7] | [8] | [9] | [10] | [11] | [12] | [13] | [14] | [15] | [16] | [17] | [18] | [19] | [20]

CCCCCCCCCCCCc1ccccc1
inactive: [1] | [2] | [3] | [4] | [5] | [6] | [7] | [8] | [9] | [10] | [11] | [12] | [13] | [14] | [16] | [17] | [18] | [19] | [20]

CC(C)c1cccc(C(C)C)c1N1C(=O)c2ccc(O)cc2C1=O
active: [1] 14.1 µM | [2] 32 µM | [3] 36.3 µM | [5] 20 µM | [7] 26.1 µM | [8] 20 µM | [11] 27.9 µM | [12] 20 µM | [13] 16.9 µM | [17] 9.91 µM | [18] 14.7 µM | [19] 14.9 µM | [20] 5.39 µM
inactive: [4] | [6] | [9] | [10] | [14] | [16]

CNS(=O)(=O)c1cc(C(=O)N2CCC(CCN3C4CCC3CC(n3c(C)nc5ccccc53)C4)(c3cccc(F)c3)CC2)c(Cl)cc1F (stereo not drawn)
inactive: [2] | [4] | [6] | [7] | [8] | [9] | [10] | [11] | [12] | [16] | [18] | [20]
active: [1] 28.5 µM | [3] 5.4 µM | [5] 13.5 µM | [13] 6.7 µM | [14] 20 µM | [17] 11.5 µM | [19] 24.8 µM

Cc1c(-c2cccnc2)c2ccccc2n1CCCCC(=O)O
active: [1] 3.97 µM
inactive: [2] | [3] | [4] | [5] | [6] | [7] | [8] | [9] | [10] | [11] | [12] | [13] | [14] | [15] | [16] | [18] | [19] | [20]

CCCCCCCCO
inactive: [1] | [2] | [3] | [4] | [5] | [6] | [7] | [8] | [9] | [10] | [11] | [12] | [13] | [14] | [16] | [17] | [18] | [19] | [20]

CCNc1ccccc1
inactive: [1] | [2] | [3] | [4] | [5] | [6] | [7] | [8] | [9] | [10] | [11] | [12] | [13] | [14] | [15] | [16] | [18] | [19] | [20]

CCOCCO
inactive: [1] | [2] | [3] | [4] | [5] | [6] | [7] | [8] | [9] | [10] | [11] | [12] | [13] | [14] | [15] | [16] | [18] | [19] | [20]
